# Measured values taken from PubChem BioAssay (NCI).
# About 79,000 compounds went through this panel and 15% of them were active in at least one assay; those are over-represented in the sample as a whole. Unmarked numbers belong to inactive results. Calls of active or inactive are those of the source. No stated cut-off is given here; in the data, active means growth inhibition above about 70%; inactive means the rest.
# Experiments:
# [1] = NCI Yeast Anticancer Drug Screen. Data for the mlh1 strain (AID 171);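 further: 0% = growth of vehicle-treated control cultures of the same strain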; conditions: S. cerevisiae mlh1 strain growth inhibition, hits give high values
# In short: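 Vehicle-normalised growth inhibition of a repair- or checkpoint-altered yeast strain following compound treatment.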
# [2] = NCI Yeast Anticancer Drug Screen. Data for the mlh1 rad18 strain (AID 175); conditions: S. cerevisiae mlh1 rad18 strain growth inhibition, hits give high values
# In short: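 Vehicle-treated cultures served as the reference for growth inhibition in a yeast strain carrying DNA damage repair alterations exposed to each compound.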
# [3] = NCI Yeast Anticancer Drug Screen. Data for the rad18 strain (AID 177); conditions: S. cerevisiae rad18 mutant growth inhibition, hits give high values
# In short: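 Test articles were incubated with altered yeast defective in DNA damage repair. Results are given as inhibition of growth versus vehicle.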
# [4] = NCI Yeast Anticancer Drug Screen. Data for the wt1 strain (AID 149);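 further: 0% = growth of vehicle-treated wt1 cultures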; conditions: S. cerevisiae wt1 strain (SPY 50644) growth inhibition, hits give high values
# In short: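 Vehicle-normalised growth inhibition; strain wt1; compound exposure.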
# [5] = NCI Yeast Anticancer Drug Screen. Data for the rad50EPP+ strain (AID 151);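 further: 0% = growth of vehicle-treated control cultures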; conditions: S. cerevisiae rad50 mutant strain, hits give high values
# In short: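 In this screen, rad50EPP+ yeast were exposed to compounds. Growth inhibition was scored against vehicle-treated controls.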
# [6] = NCI Yeast Anticancer Drug Screen. Data for the mgt1 strain (AID 153); conditions: S. cerevisiae mgt1 mutant growth inhibition, hits give high values
# In short: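 mgt1 strain exposed; growth vs vehicle control recorded as inhibition.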
# [7] = NCI Yeast Anticancer Drug Screen. Data for the rad50 strain (AID 155);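 further: 0% = growth of vehicle-only cultures of the same strain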; conditions: S. cerevisiae rad50 strain growth inhibition, hits give high values
# In short: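 A DNA repair-deficient yeast mutant serves as the test organism; compound-induced growth inhibition is calculated against vehicle-treated cells.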
# [8] = NCI Yeast Anticancer Drug Screen. Data for the mec2-1 strain (AID 157); conditions: S. cerevisiae mec2-1 strain, hits give high values
# In short: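 Vehicle-treated cultures served as reference for growth inhibition of compound-exposed mec2-1 yeast.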
# [9] = NCI Yeast Anticancer Drug Screen. Data for the rad14 strain (AID 159);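 further: 0% = growth of vehicle-treated control cultures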; conditions: S. cerevisiae rad14 strain growth inhibition, hits give high values
# In short: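 Vehicle-treated cultures served as the baseline for growth inhibition of a DNA repair-mutant yeast strain exposed to each compound.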
# [10] = NCI Yeast Anticancer Drug Screen. Data for the sgs1 mgt1 strain (AID 161);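 further: 0% = growth of cultures given vehicle only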; conditions: S. cerevisiae sgs1 mgt1 strain, hits give high values
# In short: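 Genetically altered yeast, compound exposure, growth inhibition relative to vehicle.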
# [11] = NCI Yeast Anticancer Drug Screen. Data for the cln2 rad14 strain (AID 165);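 further: 0% = growth equal to vehicle treated cultures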; conditions: S. cerevisiae cln2 rad14 strain, hits give high values
# In short: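 Each compound was tested on cln2 rad14 yeast. Inhibition of growth was calculated against vehicle-exposed controls.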
# [12] = NCI Yeast Anticancer Drug Screen. Data for the bub3 strain (AID 167); conditions: S. cerevisiae bub3 mutant strain, hits give high values
# In short: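 Inhibition values come from growth of compound-treated mutant yeast normalised to vehicle-treated controls.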
# [13] = NCI Yeast Anticancer Drug Screen. Data for the wt2 strain (AID 169);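 further: 0% = growth of vehicle-treated yeast cultures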; conditions: S. cerevisiae wt2 strain growth inhibition, hits give high values
# In short: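 Inhibition of yeast growth was determined after compound treatment, normalised to controls receiving only vehicle.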
# [14] = NCI Yeast Anticancer Drug Screen. Data for the CLN2oe strain (AID 163);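 further: 0% = growth of vehicle-only control cultures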; conditions: S. cerevisiae CLN2oe strain, hits give high values
# In short: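 Inhibition relative to vehicle-treated yeast is reported. Cells: strain with genetic alteration in cell-cycle control, grown with compound.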
# [15] = NCI Yeast Anticancer Drug Screen. Data for the sgs1 strain (AID 173);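 further: 0% = growth of vehicle-only control cultures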; conditions: S. cerevisiae sgs1 mutant, hits give high values
# In short: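 Screen format: yeast with repair or checkpoint alterations, compound exposure, growth read relative to vehicle.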
# [16] = at 5.0 µM (retest, dose inferred, filed as 0.5)
# [17] = at 50.0 µM (retest, dose inferred, filed as 5.0)
structure (smiles),measurement,setting,value
Cc1ccc(C(C)C)c(C(=C2C=CC(=[N+](C)C)C=C2)c2c(C(C)C)ccc(C)c2O)c1O,growth inhibition,[1]; at 33.0 µM,96% (active)
same,growth inhibition,[1]; at 100.0 µM,84% (active)
same,growth inhibition,[2]; [16],63%
same,growth inhibition,[2]; [17],94% (active)
same,growth inhibition,[2]; at 50.0 µM,96.9% (active)
same,growth inhibition,[3]; at 1.2 µM,-2%
same,growth inhibition,[3]; at 3.7 µM,25%
same,growth inhibition,[3]; at 11.0 µM,98% (active)
same,growth inhibition,[3]; at 33.0 µM,95% (active)
same,growth inhibition,[3]; at 100.0 µM,80% (active)
O=[N+]([O-])C(=C(NCc1ccccc1)NCc1ccccc1)C(Cl)=C(Cl)Cl,growth inhibition,[4]; at 1.2 µM,1%
same,growth inhibition,[4]; at 3.7 µM,2%
same,growth inhibition,[4]; at 11.0 µM,7%
same,growth inhibition,[4]; at 33.0 µM,10%
same,growth inhibition,[4]; at 100.0 µM,41%
same,growth inhibition,[5]; at 1.2 µM,3%
same,growth inhibition,[5]; at 3.7 µM,18%
same,growth inhibition,[5]; at 11.0 µM,56%
same,growth inhibition,[5]; at 33.0 µM,83% (active)
same,growth inhibition,[5]; at 100.0 µM,85% (active)
same,growth inhibition,[6]; at 1.2 µM,-2%
same,growth inhibition,[6]; at 3.7 µM,3%
same,growth inhibition,[6]; at 11.0 µM,5%
same,growth inhibition,[6]; at 33.0 µM,29%
same,growth inhibition,[6]; at 100.0 µM,62%
same,growth inhibition,[7]; at 1.2 µM,1%
same,growth inhibition,[7]; at 3.7 µM,1%
same,growth inhibition,[7]; [16],-8%
same,growth inhibition,[7]; at 11.0 µM,6%
same,growth inhibition,[7]; at 33.0 µM,13%
same,growth inhibition,[7]; [17],57%
same,growth inhibition,[7]; at 50.0 µM,26.6%
same,growth inhibition,[7]; at 100.0 µM,52%
same,growth inhibition,[8]; at 1.2 µM,-1%
same,growth inhibition,[8]; at 3.7 µM,0%
same,growth inhibition,[8]; [16],-7%
same,growth inhibition,[8]; at 11.0 µM,4%
same,growth inhibition,[8]; at 33.0 µM,14%
same,growth inhibition,[8]; [17],24%
same,growth inhibition,[8]; at 50.0 µM,23.6%
same,growth inhibition,[8]; at 100.0 µM,54%
same,growth inhibition,[9]; at 1.2 µM,-4%
same,growth inhibition,[9]; at 3.7 µM,-3%
same,growth inhibition,[9]; at 11.0 µM,1%
same,growth inhibition,[9]; at 33.0 µM,11%
same,growth inhibition,[9]; at 100.0 µM,56%
same,growth inhibition,[10]; [16],2%
same,growth inhibition,[10]; [17],45%
same,growth inhibition,[10]; at 50.0 µM,66%
same,growth inhibition,[11]; [16],40%
same,growth inhibition,[11]; [17],55%
same,growth inhibition,[11]; at 50.0 µM,64.2%
same,growth inhibition,[12]; at 1.2 µM,-5%
same,growth inhibition,[12]; at 3.7 µM,-9%
same,growth inhibition,[12]; [16],0%
same,growth inhibition,[12]; at 11.0 µM,0%
same,growth inhibition,[12]; at 33.0 µM,5%
same,growth inhibition,[12]; [17],42%
same,growth inhibition,[12]; at 50.0 µM,33%
same,growth inhibition,[12]; at 100.0 µM,49%
same,growth inhibition,[13]; at 1.2 µM,1%
same,growth inhibition,[13]; at 3.7 µM,2%
same,growth inhibition,[13]; at 11.0 µM,9%
same,growth inhibition,[13]; at 33.0 µM,19%
same,growth inhibition,[13]; at 100.0 µM,70% (active)
same,growth inhibition,[1]; at 1.2 µM,4%
same,growth inhibition,[1]; at 3.7 µM,1%
same,growth inhibition,[1]; at 11.0 µM,9%
same,growth inhibition,[1]; at 33.0 µM,25%
same,growth inhibition,[1]; at 100.0 µM,85% (active)
same,growth inhibition,[2]; [16],12%
same,growth inhibition,[2]; [17],83% (active)
same,growth inhibition,[2]; at 50.0 µM,81.5% (active)
same,growth inhibition,[3]; at 1.2 µM,-1%
same,growth inhibition,[3]; at 3.7 µM,1%
same,growth inhibition,[3]; at 11.0 µM,5%
same,growth inhibition,[3]; at 33.0 µM,20%
same,growth inhibition,[3]; at 100.0 µM,85% (active)
O=C(O)[C@H]1[C@@H](C2CCCCC2)O[C@@H](C2CCCCC2)O[C@H]1C(F)(F)F,growth inhibition,[4]; at 1.2 µM,-3%
same,growth inhibition,[4]; at 3.7 µM,0%
same,growth inhibition,[4]; at 11.0 µM,0%
same,growth inhibition,[4]; at 33.0 µM,0%
same,growth inhibition,[4]; at 100.0 µM,1%
same,growth inhibition,[5]; at 1.2 µM,-4%
same,growth inhibition,[5]; at 3.7 µM,-1%
same,growth inhibition,[5]; at 11.0 µM,2%
same,growth inhibition,[5]; at 33.0 µM,-2%
same,growth inhibition,[5]; at 100.0 µM,-3%
same,growth inhibition,[6]; at 1.2 µM,0%
same,growth inhibition,[6]; at 3.7 µM,-4%
same,growth inhibition,[6]; at 11.0 µM,10%
same,growth inhibition,[6]; at 33.0 µM,-17%
same,growth inhibition,[6]; at 100.0 µM,0%
same,growth inhibition,[7]; at 1.2 µM,-4%
same,growth inhibition,[7]; at 3.7 µM,-5%
same,growth inhibition,[7]; [16],-46%
same,growth inhibition,[7]; at 11.0 µM,-19%
same,growth inhibition,[7]; at 33.0 µM,-4%
same,growth inhibition,[7]; [17],61%
same,growth inhibition,[7]; at 50.0 µM,88.1% (active)
same,growth inhibition,[7]; at 100.0 µM,-2%
same,growth inhibition,[8]; at 1.2 µM,2%
same,growth inhibition,[8]; at 3.7 µM,-2%
same,growth inhibition,[8]; [16],-19%
same,growth inhibition,[8]; at 11.0 µM,1%
same,growth inhibition,[8]; at 33.0 µM,-4%
same,growth inhibition,[8]; [17],16%
same,growth inhibition,[8]; at 50.0 µM,91.8% (active)
same,growth inhibition,[8]; at 100.0 µM,5%
same,growth inhibition,[9]; at 1.2 µM,-1%
same,growth inhibition,[9]; at 3.7 µM,-1%
same,growth inhibition,[9]; at 11.0 µM,0%
same,growth inhibition,[9]; at 33.0 µM,0%
same,growth inhibition,[9]; at 100.0 µM,-1%
same,growth inhibition,[10]; [16],-25%
same,growth inhibition,[10]; [17],12%
same,growth inhibition,[10]; at 50.0 µM,85.5% (active)
same,growth inhibition,[14]; at 1.2 µM,-1%
same,growth inhibition,[14]; at 3.7 µM,-1%
same,growth inhibition,[14]; at 11.0 µM,-13%
same,growth inhibition,[14]; at 33.0 µM,-8%
same,growth inhibition,[14]; at 100.0 µM,4%
same,growth inhibition,[12]; at 1.2 µM,-4%
same,growth inhibition,[12]; at 3.7 µM,2%
same,growth inhibition,[12]; [16],-20%
same,growth inhibition,[12]; at 11.0 µM,3%
same,growth inhibition,[12]; at 33.0 µM,-2%
same,growth inhibition,[12]; [17],5%
same,growth inhibition,[12]; at 50.0 µM,87.8% (active)
same,growth inhibition,[12]; at 100.0 µM,-1%
same,growth inhibition,[13]; at 1.2 µM,-2%
same,growth inhibition,[13]; at 3.7 µM,-3%
same,growth inhibition,[13]; at 11.0 µM,-3%
same,growth inhibition,[13]; at 33.0 µM,-4%
same,growth inhibition,[13]; at 100.0 µM,-1%
same,growth inhibition,[1]; at 1.2 µM,-3%
same,growth inhibition,[1]; at 3.7 µM,-1%
same,growth inhibition,[1]; at 11.0 µM,-4%
same,growth inhibition,[1]; at 33.0 µM,-5%
same,growth inhibition,[1]; at 100.0 µM,3%
same,growth inhibition,[15]; at 1.2 µM,-2%
same,growth inhibition,[15]; at 3.7 µM,0%
same,growth inhibition,[15]; at 11.0 µM,1%
same,growth inhibition,[15]; at 33.0 µM,1%
same,growth inhibition,[15]; at 100.0 µM,1%
same,growth inhibition,[2]; [16],-3%
same,growth inhibition,[2]; [17],18%
same,growth inhibition,[2]; at 50.0 µM,83.8% (active)
same,growth inhibition,[3]; at 1.2 µM,-6%
same,growth inhibition,[3]; at 3.7 µM,-4%
same,growth inhibition,[3]; at 11.0 µM,-8%
same,growth inhibition,[3]; at 33.0 µM,-6%
same,growth inhibition,[3]; at 100.0 µM,-2%
